Data on two molecules can be found in ChEMBL document CHEMBL2218924, “A broad activity screen in support of a chemogenomic map for kinase signalling research and drug discovery” (Biochem J, 2013).

The structures appear in SMILES notation.

In assay [1] the target is Tyrosine-protein kinase SYK (Homo sapiens) (UniProt P43405). The note with it: at 10 µM.
For assay [2], the target named is T1, Mitogen-activated protein kinase kinase kinase 7 (Homo sapiens) (UniProt O43318).
T1 sequence (whole entry): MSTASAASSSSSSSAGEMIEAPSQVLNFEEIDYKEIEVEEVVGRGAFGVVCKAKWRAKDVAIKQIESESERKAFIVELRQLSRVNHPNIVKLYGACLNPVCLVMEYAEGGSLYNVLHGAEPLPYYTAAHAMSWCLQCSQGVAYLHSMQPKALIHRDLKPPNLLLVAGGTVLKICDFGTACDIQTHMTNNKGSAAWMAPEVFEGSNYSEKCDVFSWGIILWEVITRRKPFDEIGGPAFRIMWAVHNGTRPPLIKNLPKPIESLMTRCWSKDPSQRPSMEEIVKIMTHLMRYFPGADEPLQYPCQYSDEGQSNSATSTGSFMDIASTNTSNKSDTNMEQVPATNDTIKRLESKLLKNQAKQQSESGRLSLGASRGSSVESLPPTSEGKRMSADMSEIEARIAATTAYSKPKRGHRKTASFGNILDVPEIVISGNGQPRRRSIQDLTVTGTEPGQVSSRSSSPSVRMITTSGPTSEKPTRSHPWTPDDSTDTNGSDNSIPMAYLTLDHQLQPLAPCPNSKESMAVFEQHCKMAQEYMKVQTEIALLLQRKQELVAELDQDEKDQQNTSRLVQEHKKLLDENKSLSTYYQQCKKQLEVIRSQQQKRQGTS
Particulars: at 1 µM.

Assay [3] addresses T1, Mitogen-activated protein kinase kinase kinase 7 (Homo sapiens). The note with it: at 10 µM.
For assay [4], the target named is T2, Serine/threonine-protein kinase TAO1 (Homo sapiens) (UniProt Q7L7X3).
T2 sequence (whole entry): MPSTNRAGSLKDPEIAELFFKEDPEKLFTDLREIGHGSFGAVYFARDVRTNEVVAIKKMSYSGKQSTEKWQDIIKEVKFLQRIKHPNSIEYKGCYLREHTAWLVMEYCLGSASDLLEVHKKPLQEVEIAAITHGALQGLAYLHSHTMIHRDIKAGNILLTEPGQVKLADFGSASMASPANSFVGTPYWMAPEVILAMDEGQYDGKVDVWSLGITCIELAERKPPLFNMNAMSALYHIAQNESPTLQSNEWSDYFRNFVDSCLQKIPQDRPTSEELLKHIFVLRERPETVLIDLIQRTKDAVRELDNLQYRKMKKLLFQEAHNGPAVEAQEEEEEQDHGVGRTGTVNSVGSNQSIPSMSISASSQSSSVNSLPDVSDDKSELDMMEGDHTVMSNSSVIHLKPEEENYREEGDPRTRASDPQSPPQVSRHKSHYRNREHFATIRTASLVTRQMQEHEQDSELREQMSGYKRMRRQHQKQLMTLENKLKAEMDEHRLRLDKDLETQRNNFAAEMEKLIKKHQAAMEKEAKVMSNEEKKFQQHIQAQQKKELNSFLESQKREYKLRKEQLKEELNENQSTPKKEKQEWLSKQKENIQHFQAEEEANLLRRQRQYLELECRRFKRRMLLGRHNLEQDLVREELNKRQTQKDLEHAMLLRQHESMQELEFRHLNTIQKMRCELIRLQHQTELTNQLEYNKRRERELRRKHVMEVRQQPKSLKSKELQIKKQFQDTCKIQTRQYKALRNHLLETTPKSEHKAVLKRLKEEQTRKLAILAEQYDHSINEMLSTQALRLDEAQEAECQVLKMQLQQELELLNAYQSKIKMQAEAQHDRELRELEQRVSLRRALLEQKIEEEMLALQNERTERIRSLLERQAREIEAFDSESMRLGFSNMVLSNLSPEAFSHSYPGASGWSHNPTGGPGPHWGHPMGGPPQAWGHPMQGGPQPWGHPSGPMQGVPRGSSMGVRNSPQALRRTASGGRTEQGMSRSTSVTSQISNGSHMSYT
Particulars: at 1 µM.

The target of assay [5] is T2, Serine/threonine-protein kinase TAO1 (Homo sapiens). The note with it: at 10 µM.
Assay [6] addresses T3, Serine/threonine-protein kinase TBK1 (Homo sapiens) (UniProt Q9UHD2).
T3 sequence (whole entry): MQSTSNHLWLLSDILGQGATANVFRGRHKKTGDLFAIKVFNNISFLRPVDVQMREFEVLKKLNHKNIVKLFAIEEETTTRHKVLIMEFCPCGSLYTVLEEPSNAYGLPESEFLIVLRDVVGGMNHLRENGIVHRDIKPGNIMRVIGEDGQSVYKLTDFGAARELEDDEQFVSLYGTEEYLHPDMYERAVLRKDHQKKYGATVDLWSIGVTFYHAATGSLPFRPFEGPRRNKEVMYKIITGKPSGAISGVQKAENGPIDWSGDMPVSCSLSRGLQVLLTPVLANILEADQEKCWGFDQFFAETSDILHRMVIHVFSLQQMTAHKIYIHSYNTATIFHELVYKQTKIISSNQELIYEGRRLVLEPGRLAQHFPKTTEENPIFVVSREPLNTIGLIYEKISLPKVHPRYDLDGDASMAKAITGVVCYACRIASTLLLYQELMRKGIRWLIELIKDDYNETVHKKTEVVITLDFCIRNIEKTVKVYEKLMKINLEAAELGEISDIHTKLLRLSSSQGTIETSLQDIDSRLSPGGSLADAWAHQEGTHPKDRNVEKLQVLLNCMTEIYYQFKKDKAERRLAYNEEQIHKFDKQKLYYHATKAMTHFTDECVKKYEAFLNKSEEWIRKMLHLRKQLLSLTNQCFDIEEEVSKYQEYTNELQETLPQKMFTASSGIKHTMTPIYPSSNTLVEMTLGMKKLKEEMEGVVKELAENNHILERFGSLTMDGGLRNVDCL
The note with it: at 1 µM.

For assay [7], the target named is T3, Serine/threonine-protein kinase TBK1 (Homo sapiens). The note with it: at 10 µM.
Assay [8] addresses Insulin receptor (Homo sapiens) (UniProt P06213). Particulars: at 1 µM.
For assay [9], the target named is T4, Serine/threonine-protein kinase TAO2 (Homo sapiens) (UniProt Q9UL54).
T4 sequence (whole entry): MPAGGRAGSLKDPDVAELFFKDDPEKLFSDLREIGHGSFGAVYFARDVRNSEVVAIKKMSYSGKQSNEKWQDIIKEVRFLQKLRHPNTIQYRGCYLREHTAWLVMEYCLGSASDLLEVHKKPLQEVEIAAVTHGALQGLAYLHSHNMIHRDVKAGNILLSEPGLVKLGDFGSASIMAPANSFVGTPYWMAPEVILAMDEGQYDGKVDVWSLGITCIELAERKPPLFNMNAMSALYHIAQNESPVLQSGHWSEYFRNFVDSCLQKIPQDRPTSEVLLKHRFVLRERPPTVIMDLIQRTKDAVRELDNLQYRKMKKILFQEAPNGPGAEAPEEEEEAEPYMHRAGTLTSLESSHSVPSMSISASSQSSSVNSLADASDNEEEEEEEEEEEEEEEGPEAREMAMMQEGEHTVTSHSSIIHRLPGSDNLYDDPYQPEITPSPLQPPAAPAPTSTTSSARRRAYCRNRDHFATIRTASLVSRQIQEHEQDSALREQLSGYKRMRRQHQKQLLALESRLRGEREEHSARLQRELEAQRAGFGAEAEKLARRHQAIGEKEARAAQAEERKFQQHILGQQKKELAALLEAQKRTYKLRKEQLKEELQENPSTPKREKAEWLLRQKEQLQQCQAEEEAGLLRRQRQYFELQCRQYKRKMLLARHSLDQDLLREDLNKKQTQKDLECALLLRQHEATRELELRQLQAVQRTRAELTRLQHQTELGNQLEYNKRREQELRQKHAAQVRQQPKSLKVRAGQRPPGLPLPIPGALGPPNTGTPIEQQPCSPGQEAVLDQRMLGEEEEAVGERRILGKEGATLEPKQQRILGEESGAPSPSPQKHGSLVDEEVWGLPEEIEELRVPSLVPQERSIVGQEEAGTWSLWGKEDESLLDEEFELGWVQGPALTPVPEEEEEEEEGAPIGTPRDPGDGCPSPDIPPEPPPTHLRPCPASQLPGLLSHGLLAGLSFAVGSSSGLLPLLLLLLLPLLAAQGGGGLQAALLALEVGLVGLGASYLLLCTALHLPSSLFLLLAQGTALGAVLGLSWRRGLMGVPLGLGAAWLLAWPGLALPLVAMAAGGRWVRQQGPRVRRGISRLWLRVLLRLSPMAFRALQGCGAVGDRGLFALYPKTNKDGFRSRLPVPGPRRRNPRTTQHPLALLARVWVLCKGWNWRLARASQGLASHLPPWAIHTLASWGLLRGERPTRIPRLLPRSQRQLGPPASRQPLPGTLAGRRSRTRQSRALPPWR
The note with it: at 1 µM.

For assay [10], the target named is T4, Serine/threonine-protein kinase TAO2 (Homo sapiens). Particulars: at 10 µM.
The target in assay [11] is T5, Serine/threonine-protein kinase TAO3 (Homo sapiens) (UniProt Q9H2K8).
T5 sequence (whole entry): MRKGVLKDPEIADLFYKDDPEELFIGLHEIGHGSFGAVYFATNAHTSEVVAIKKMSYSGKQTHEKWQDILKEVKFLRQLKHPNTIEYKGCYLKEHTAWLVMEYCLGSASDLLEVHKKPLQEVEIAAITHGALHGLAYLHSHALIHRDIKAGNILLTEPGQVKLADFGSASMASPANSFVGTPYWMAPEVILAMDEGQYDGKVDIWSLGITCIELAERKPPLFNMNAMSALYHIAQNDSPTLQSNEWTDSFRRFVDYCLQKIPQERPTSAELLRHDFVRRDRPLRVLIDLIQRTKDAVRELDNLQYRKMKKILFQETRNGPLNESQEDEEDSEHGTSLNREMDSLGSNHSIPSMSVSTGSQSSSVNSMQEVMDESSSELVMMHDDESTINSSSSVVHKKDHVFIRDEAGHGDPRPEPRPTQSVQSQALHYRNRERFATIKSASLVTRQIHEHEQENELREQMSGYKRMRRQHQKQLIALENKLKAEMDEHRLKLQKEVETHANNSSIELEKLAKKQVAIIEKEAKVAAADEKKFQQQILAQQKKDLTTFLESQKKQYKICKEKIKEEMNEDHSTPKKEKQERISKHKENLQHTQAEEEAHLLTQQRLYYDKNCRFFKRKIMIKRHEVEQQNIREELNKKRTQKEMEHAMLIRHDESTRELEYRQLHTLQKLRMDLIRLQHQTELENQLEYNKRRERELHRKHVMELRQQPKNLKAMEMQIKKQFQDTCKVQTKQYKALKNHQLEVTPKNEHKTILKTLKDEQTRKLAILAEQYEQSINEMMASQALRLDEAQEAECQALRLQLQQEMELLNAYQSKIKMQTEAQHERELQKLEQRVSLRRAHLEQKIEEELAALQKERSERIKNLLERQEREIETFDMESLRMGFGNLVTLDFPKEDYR
Particulars: at 1 µM.

Assay [12] deals with T5, Serine/threonine-protein kinase TAO3 (Homo sapiens). The note with it: at 10 µM.
The target in assay [13] is T6, TGF-beta receptor type-1 (Homo sapiens) (UniProt P36897).
T6 sequence (whole entry): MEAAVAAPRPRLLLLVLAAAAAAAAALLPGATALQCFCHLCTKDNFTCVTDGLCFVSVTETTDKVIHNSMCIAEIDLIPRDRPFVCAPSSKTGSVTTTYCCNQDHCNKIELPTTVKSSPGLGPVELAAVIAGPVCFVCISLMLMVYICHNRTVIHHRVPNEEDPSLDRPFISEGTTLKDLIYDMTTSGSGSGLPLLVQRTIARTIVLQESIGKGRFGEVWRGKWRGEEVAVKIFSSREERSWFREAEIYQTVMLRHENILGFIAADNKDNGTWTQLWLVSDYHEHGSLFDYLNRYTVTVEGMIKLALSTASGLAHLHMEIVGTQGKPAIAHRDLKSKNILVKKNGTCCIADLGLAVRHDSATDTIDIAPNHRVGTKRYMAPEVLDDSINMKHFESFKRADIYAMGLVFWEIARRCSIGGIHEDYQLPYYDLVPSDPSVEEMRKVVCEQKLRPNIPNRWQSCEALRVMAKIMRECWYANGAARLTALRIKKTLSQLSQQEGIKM
The note with it: at 1 µM.

The target in assay [14] is T6, TGF-beta receptor type-1 (Homo sapiens). The note with it: at 10 µM.
Assay [15] addresses Insulin-like growth factor 1 receptor (Homo sapiens) (UniProt P08069). The note with it: at 10 µM.
For assay [16], the target named is T7, Inhibitor of nuclear factor kappa-B kinase subunit beta (Homo sapiens) (UniProt O14920).
T7 sequence (whole entry): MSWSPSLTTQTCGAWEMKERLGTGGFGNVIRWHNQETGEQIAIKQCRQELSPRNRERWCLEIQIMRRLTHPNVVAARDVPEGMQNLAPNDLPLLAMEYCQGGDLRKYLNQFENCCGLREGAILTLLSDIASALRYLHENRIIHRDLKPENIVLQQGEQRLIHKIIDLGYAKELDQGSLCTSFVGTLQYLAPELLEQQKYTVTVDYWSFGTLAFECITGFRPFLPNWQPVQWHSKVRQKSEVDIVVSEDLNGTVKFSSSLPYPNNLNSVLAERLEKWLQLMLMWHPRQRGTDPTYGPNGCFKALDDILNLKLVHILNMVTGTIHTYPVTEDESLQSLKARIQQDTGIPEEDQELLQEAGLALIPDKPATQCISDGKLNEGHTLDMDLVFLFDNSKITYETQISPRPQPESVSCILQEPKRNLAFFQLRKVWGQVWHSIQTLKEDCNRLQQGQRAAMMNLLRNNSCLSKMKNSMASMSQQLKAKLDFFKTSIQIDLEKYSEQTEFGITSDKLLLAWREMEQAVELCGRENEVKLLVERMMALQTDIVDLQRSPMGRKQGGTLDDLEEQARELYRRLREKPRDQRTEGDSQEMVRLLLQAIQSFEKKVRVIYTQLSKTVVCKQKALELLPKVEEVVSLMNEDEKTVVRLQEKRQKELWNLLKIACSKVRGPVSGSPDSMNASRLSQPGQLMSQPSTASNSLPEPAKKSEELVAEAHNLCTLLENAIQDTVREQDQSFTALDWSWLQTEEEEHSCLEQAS
The note with it: at 10 µM.

Sequence of Insulin receptor (Homo sapiens) (P06213 28-758 limits assumed): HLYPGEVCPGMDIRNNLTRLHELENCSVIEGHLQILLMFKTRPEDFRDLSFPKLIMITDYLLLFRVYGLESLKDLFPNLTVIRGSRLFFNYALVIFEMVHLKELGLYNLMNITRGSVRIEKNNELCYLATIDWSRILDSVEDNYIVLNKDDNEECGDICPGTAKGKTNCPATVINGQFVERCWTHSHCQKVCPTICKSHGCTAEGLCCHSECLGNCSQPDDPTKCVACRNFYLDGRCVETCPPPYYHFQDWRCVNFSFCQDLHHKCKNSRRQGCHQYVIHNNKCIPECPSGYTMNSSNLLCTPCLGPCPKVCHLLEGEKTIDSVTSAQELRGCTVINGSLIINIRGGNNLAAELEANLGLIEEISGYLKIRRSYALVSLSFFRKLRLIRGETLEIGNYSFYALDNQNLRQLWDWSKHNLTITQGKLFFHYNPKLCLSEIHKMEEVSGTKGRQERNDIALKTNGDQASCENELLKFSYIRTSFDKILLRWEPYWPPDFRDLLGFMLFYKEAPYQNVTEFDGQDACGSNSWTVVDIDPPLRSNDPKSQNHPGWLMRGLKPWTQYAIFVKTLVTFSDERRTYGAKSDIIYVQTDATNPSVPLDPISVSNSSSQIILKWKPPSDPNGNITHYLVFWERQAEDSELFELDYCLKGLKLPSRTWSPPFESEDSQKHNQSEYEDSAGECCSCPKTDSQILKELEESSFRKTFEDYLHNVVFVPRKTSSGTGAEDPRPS
Sequence of Insulin receptor (Homo sapiens) (P06213 763-1382 limits assumed): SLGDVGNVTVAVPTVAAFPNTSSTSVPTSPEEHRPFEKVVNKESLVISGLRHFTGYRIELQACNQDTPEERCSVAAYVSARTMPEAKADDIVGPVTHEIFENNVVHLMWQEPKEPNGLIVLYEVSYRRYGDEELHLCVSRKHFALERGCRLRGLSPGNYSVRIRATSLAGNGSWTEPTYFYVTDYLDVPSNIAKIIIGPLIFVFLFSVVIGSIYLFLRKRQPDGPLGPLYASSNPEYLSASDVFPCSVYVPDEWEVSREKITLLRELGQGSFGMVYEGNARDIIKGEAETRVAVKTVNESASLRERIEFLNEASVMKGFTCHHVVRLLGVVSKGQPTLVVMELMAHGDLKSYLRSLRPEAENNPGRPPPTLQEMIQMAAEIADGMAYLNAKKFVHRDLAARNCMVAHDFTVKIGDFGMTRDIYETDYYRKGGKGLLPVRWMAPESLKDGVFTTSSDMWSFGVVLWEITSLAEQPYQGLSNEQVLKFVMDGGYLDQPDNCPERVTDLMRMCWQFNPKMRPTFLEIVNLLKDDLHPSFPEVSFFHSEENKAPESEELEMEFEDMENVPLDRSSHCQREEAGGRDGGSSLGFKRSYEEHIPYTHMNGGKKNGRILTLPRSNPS
Sequence of Insulin-like growth factor 1 receptor (Homo sapiens) (P08069 31-736 limits assumed): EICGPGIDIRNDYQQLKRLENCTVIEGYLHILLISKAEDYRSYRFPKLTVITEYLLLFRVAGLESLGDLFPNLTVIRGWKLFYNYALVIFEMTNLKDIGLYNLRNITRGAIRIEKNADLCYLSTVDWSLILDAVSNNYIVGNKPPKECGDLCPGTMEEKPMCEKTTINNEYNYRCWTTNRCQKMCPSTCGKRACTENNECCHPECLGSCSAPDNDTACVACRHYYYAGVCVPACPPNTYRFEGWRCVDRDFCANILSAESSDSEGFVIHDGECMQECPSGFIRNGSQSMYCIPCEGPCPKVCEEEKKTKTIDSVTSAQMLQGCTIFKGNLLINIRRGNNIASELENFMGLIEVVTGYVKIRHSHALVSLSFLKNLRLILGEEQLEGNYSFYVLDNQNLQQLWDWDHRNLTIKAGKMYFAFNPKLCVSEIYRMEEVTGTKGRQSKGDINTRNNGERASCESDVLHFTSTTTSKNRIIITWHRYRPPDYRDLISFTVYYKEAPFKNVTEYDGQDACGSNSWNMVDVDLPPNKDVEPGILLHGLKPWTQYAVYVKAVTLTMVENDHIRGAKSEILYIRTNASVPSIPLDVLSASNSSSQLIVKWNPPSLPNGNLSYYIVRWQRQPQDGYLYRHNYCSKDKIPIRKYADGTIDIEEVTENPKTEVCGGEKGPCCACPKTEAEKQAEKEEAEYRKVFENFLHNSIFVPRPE
Sequence of Insulin-like growth factor 1 receptor (Homo sapiens) (P08069 741-1367 limits assumed): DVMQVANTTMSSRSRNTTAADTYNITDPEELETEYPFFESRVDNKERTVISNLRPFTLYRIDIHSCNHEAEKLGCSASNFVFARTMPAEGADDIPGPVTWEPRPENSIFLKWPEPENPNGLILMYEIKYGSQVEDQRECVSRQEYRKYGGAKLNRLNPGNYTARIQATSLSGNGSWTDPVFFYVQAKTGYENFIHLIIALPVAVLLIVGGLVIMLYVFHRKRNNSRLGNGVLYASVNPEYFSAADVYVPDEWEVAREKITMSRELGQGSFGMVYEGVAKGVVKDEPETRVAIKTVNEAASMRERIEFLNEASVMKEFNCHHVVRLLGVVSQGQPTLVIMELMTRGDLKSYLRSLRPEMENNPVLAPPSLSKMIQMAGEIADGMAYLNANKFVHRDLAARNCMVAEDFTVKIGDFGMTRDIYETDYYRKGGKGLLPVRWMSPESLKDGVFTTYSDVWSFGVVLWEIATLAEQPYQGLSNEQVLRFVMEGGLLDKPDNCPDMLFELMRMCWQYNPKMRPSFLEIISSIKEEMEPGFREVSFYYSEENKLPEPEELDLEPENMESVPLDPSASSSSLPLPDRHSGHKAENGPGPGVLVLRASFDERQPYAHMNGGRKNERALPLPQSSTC

For the molecule `O=C1Cc2c([nH]c3ccc(Br)cc23)-c2ccccc2N1`, the residual activity in assay [1] turned out to be 25%; in [2], 81%; in assay [3], 68%; in assay [4], 76%; in assay [5] it was 28%; in assay [6] it was 53%. Moreover, the residual activity amounted to 31% in [7] and 95% in [8].
On to `Nc1nc(Nc2ccc(S(N)(=O)=O)cc2)nn1C(=O)c1c(F)cccc1F`, for which the residual activity turned out to be 11% in assay [1]; 82% in [2]; 34% in assay [3]; 15% in assay [4]; 4% in assay [5]; 6% in assay [9]. Also, the residual activity in [10] turned out to be 2%; in assay [11], 18%; in assay [12], 4%; in assay [6] it was 72%; in [7], 19%; in assay [13], 105%. Besides, the residual activity in assay [14] stood at 62%; in assay [15], 63%; in assay [16], 69%.
